# Measurements: PubChem BioAssay (NCATS)
# Results filed as inconclusive are left out. Activity calls are given as the source filed them. The call rests on the fitted dose curve.
# Biological target: Peroxisome proliferator-activated receptor delta (Homo sapiens) (UniProt Q03181)
# Assay: qHTS assay for small molecule agonists of peroxisome proliferator-activated receptor delta signaling (AID 588534)
# Conditions: HEK293T PPARdelta-UAS-bla, beta-lactamase ratio, 18 h; series mostly up to 76.7 µM
# Outline: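 Titration series tested in agonist mode on beta-lactamase reporter cells; 18 hrs at 37 C after a 5 hr pre-incubation. Readout: CCF4 fluorescence, 2 hrs RT. Hill equation gives EC50 and maximal response.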
# Chain of Peroxisome proliferator-activated receptor delta (Homo sapiens) (Q03181 whole entry, looked up): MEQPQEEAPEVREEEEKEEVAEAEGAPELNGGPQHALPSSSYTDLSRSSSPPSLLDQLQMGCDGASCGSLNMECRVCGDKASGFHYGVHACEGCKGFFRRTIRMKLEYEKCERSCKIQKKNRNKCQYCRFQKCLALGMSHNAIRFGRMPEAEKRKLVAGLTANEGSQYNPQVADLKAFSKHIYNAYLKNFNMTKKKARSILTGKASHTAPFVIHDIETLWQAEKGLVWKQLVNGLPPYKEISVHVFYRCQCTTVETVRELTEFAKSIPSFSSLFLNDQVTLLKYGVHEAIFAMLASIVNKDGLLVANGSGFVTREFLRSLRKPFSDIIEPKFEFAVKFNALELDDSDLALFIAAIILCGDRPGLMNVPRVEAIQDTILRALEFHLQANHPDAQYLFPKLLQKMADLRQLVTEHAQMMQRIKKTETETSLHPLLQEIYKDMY
row,Compound,outcome
1,Nc1cc(Cl)c([N+](=O)[O-])cc1O,inactive
2,O=C(O)CNC(=O)c1ccc(CO)o1,inactive
3,Nc1cccc(S(=O)(=O)O)c1,inactive
4,COCCOC(=O)c1ccccc1C(=O)OCCOC,inactive
5,CCOC(=O)C(C)C(C)=O (stereo not given),inactive
6,C=Cc1ccc(C=C)cc1,inactive
7,CC(C)COC(=O)COc1cc(Cl)c(Cl)cc1Cl,inactive
8,CCCCCCCC/C=C\CCCCCCCCO,inactive
9,O=[N+]([O-])c1ccc(F)cc1F,inactive
10,O=C=NC1CCC(CC2CCC(N=C=O)CC2)CC1 (stereo not given),inactive
11,CCCCCCN,inactive
12,C/C(C=O)=C/c1ccccc1,inactive
13,CCCCCCC(C)OC(=O)COc1nc(F)c(Cl)c(N)c1Cl (stereo not given),inactive
14,CC1(C)CC(N)CC(C)(CN)C1 (stereo not given),inactive
15,CN(C)c1cccc(O)c1,inactive
16,CC1(C)C(=O)N(Br)C(=O)N1Cl,inactive
17,Cc1cccc2sc(N)nc12,inactive
18,C/C=C\c1ccc(OC)cc1,inactive
19,Cc1ccccc1C(=O)O,inactive
20,c1ccsc1,inactive

row,Compound,outcome
1,O=CC(=O)c1ccccc1,inactive
2,CCCCCCCCCCCCN,inactive
3,Cc1cccc([N+](=O)[O-])c1C,inactive
4,Cc1cc(C)cc(O)c1,inactive
5,O=C(Cl)c1cc(Cl)cc(Cl)c1,inactive
6,NC(=O)NC(N)=O,inactive
7,Fc1ccccc1,inactive
8,OCCC(F)(F)C(F)(F)C(F)(F)C(F)(F)C(F)(F)C(F)(F)C(F)(F)C(F)(F)F,inactive
9,CCCCC(CC)CN1C(=O)C2C3C=CC(C3)C2C1=O (stereo not given),inactive
10,O=c1oc(=O)c2cc3c(=O)oc(=O)c3cc12,inactive
11,O=C(Cl)c1ccc([N+](=O)[O-])cc1,inactive
12,CC(C)C(C)C,inactive
13,Clc1cc(Cl)c(Cl)cc1Cl,inactive
14,Cc1ccc2ccccc2c1[N+](=O)[O-],inactive
15,Cc1ccc(S(=O)(=O)N=C=O)cc1,inactive
16,CCCCCCCC(=O)OC,inactive
17,Cc1ccc(C)c([N+](=O)[O-])c1,inactive
18,CC(C)(N=C=O)c1cccc(C(C)(C)N=C=O)c1,inactive
19,Cc1ccc(S(=O)(=O)NCl)cc1,inactive
20,C=CCOC(=O)COCCC(C)C,inactive
